Data on seven sequences can be found in paper PMC7862700, “An all-to-all approach to the identification of sequence-specific readers for epigenetic DNA modifications on cytosine”.

Holding throughout (assay): DAPPL (digital affinity profiling via proximity ligation, sequencing); 10 mM Tris-HCl pH 7.5, 50 mM NaCl, 1 mM DTT, 4% glycerol, room temperature, 30 min; GST-TFs on glutathione beads, 16-mer random dsDNA library, 0.1% formaldehyde crosslink after washing; high values mean tight binding
Common to all, as to conditions: protein: recombinant; tags: N-terminal GST; dsDNA, one strand shown

The target in test [1] is T1, FLI1 (Homo sapiens, UniProt Q01543 1-452).
T1 sequence: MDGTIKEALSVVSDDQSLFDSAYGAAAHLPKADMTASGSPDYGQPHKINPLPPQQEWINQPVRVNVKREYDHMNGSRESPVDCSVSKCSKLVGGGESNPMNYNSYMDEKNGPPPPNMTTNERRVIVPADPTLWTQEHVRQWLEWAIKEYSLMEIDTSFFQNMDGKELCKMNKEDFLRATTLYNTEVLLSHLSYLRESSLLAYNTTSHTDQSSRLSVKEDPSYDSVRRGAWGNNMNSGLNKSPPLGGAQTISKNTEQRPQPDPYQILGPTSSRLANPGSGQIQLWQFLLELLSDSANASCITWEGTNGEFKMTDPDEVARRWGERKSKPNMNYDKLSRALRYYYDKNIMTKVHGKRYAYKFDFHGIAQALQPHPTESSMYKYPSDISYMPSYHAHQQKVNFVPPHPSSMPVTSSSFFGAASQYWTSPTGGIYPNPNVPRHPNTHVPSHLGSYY
The method, boiled down: (§1)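 After expression in yeast as GST fusions, human transcription factors were bound to glutathione beads, DNA-barcoded and mixed with a tag-only sample. The pools were incubated with 200 nmole of a 16-mer random double-stranded DNA library in Tris/NaCl/DTT/glycerol buffer (30 min, room temperature), washed and crosslinked with 0.1% formaldehyde. Proximity ligation with BsaI/T4 ligase ran for 1 h at 37 °C, before PCR amplification and sequencing on an Illumina NextSeq500. Binding signal is a hexamer's read frequency for a factor divided by its frequency for the tag-only sample.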

Test [2] addresses T2, ELK1 (Homo sapiens, UniProt P19419 1-428).
T2 sequence: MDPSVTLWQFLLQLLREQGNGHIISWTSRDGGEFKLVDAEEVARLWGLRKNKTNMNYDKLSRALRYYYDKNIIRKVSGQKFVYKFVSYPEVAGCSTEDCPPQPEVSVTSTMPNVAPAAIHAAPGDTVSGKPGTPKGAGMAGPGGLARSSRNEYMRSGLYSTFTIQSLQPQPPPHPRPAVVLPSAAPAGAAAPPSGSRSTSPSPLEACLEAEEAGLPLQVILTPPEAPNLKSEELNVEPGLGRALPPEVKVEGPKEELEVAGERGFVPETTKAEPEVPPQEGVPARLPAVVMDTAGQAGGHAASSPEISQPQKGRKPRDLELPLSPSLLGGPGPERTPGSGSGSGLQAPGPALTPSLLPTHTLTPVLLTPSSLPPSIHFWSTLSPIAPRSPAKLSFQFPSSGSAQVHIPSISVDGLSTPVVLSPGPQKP
The method, boiled down:
as §1

Test [3] deals with T3, GABPA (Homo sapiens, UniProt Q06546 1-454).
T3 sequence: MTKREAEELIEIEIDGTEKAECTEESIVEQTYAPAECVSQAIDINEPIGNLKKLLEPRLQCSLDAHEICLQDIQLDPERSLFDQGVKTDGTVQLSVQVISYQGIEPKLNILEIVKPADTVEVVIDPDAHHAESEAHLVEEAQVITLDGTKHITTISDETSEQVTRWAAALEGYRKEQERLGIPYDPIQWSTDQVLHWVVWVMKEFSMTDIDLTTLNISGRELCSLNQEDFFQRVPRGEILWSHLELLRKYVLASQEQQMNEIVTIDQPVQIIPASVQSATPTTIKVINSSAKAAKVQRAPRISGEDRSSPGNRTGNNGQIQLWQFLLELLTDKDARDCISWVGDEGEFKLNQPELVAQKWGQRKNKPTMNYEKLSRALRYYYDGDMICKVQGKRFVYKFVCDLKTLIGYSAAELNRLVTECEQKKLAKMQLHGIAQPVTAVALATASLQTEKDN
The method, boiled down: as §1

The target of test [4] is T4, ERG (Homo sapiens, UniProt P11308 1-479).
T4 sequence: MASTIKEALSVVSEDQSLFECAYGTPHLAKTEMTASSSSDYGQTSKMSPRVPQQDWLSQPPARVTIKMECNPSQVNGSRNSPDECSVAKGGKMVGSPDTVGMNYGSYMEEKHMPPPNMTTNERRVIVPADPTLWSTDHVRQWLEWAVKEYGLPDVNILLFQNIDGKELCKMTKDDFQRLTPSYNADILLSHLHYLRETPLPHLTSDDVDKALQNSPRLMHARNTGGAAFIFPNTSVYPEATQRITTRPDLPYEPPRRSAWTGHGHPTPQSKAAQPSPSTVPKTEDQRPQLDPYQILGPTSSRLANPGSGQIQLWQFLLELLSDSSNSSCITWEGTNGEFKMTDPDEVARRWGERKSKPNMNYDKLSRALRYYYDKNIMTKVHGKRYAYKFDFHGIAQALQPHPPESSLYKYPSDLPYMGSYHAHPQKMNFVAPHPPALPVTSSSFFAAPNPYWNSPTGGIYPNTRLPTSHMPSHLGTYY
The method in brief:
as §1

The target in test [5] is ELF1 (Homo sapiens, UniProt P32519 1-619). The method, boiled down: as §1
Test [6] deals with T5, EHF (Homo sapiens, UniProt Q9NZC4 1-300).
T5 sequence: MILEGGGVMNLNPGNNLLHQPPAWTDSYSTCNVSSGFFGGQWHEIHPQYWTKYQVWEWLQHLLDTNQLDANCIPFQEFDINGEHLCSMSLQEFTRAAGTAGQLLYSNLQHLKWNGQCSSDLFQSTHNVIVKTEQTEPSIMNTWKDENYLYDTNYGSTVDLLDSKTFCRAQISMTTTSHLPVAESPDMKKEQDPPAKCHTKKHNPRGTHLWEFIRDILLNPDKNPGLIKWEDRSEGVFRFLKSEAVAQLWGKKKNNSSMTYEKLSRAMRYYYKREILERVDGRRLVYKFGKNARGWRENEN
The method, boiled down: as §1

The target of test [7] is SPI1 (Homo sapiens, UniProt P17947 1-270). The method in brief:
as §1

Test [8] deals with SPIB (Homo sapiens, UniProt Q01892 1-262). The method in brief:
as §1

For test [9], the target named is T6, ELK3 (Homo sapiens, UniProt P41970 1-407).
T6 sequence: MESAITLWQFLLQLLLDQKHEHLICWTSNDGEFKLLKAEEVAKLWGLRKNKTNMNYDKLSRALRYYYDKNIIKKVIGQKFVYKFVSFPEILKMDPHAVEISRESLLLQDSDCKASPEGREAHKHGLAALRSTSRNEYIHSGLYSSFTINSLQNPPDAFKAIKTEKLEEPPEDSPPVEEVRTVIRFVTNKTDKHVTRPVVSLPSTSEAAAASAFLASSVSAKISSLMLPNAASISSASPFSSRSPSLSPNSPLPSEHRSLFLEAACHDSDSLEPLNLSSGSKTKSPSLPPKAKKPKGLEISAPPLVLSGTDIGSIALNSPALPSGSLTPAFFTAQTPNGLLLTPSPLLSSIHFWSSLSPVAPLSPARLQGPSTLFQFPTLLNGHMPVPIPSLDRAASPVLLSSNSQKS
The method, boiled down:
as §1

Chain of ELF1 (P32519 whole entry): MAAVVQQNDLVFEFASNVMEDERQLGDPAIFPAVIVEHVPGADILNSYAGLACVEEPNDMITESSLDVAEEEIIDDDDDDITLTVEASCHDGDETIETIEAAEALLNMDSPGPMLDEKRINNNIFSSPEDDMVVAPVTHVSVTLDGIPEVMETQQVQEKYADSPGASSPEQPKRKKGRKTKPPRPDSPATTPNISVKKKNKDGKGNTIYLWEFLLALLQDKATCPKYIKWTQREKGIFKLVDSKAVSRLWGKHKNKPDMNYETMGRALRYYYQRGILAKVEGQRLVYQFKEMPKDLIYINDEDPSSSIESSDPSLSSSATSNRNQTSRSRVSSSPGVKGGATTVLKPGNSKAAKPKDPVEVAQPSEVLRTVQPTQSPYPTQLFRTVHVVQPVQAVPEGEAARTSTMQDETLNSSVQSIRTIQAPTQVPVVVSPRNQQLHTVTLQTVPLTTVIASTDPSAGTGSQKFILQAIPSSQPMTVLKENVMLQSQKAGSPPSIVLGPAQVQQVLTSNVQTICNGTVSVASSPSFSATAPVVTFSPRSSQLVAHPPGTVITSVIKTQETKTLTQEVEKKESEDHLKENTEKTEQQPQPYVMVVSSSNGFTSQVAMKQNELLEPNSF
Chain of SPIB (Q01892 whole entry): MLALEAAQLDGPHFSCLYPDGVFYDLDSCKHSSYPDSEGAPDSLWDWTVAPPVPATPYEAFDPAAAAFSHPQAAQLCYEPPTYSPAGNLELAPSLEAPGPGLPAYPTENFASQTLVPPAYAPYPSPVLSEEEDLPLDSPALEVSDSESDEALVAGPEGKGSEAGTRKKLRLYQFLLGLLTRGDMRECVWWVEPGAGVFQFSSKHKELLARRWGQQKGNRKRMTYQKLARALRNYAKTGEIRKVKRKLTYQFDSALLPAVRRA

For the sequence ATACTA, the binding signal in test [1] is 1.16 fold enrichment (6-mer frequency, TF over GST control); in test [2], 1.11 fold enrichment (6-mer frequency, TF over GST control); in [3] it was 1.25 fold enrichment (6-mer frequency, TF over GST control); in [4], 1.17 fold enrichment (6-mer frequency, TF over GST control); in test [5], 1.21 fold enrichment (6-mer frequency, TF over GST control); in test [6], 1.22 fold enrichment (6-mer frequency, TF over GST control). In addition, the binding signal in test [7] is 1.13 fold enrichment (6-mer frequency, TF over GST control); in test [8], 1.22 fold enrichment (6-mer frequency, TF over GST control); in test [9], 1.06 fold enrichment (6-mer frequency, TF over GST control).

For the sequence AGTGGC, the binding signal was 1.31 fold enrichment (6-mer frequency, TF over GST control) in [1]; 1.19 fold enrichment (6-mer frequency, TF over GST control) in test [2]; 1.2 fold enrichment (6-mer frequency, TF over GST control) in test [3]; 1.28 fold enrichment (6-mer frequency, TF over GST control) in test [4]; 1.23 fold enrichment (6-mer frequency, TF over GST control) in [5]; 1.4 fold enrichment (6-mer frequency, TF over GST control) in test [6]. Also, the binding signal is 1.75 fold enrichment (6-mer frequency, TF over GST control) in [7]; 1.3 fold enrichment (6-mer frequency, TF over GST control) in [8]; 1.31 fold enrichment (6-mer frequency, TF over GST control) in test [9].

Consider ACGACA, for which the binding signal in test [1] is 1.16 fold enrichment (6-mer frequency, TF over GST control); in test [2], 1.05 fold enrichment (6-mer frequency, TF over GST control); in [3], 1.18 fold enrichment (6-mer frequency, TF over GST control); in [4], 1.17 fold enrichment (6-mer frequency, TF over GST control); in test [5], 1.07 fold enrichment (6-mer frequency, TF over GST control); in test [6] it was 1.27 fold enrichment (6-mer frequency, TF over GST control). For the same sequence, the binding signal in [7] was 1.09 fold enrichment (6-mer frequency, TF over GST control); in test [8], 1.16 fold enrichment (6-mer frequency, TF over GST control); in test [9], 1.11 fold enrichment (6-mer frequency, TF over GST control).

As to CCCCCG, the binding signal in test [1] is 1.21 fold enrichment (6-mer frequency, TF over GST control); in test [2], 1.09 fold enrichment (6-mer frequency, TF over GST control); in [3], 1.03 fold enrichment (6-mer frequency, TF over GST control); in test [4] it was 1.18 fold enrichment (6-mer frequency, TF over GST control); in test [5], 1.1 fold enrichment (6-mer frequency, TF over GST control); in [6], 1.1 fold enrichment (6-mer frequency, TF over GST control). For the same sequence, the binding signal in [7] was 1.08 fold enrichment (6-mer frequency, TF over GST control); in [8] it was 1.09 fold enrichment (6-mer frequency, TF over GST control); in [9] it was 1.07 fold enrichment (6-mer frequency, TF over GST control).

With CTTGTT, the binding signal in test [1] was 1.2 fold enrichment (6-mer frequency, TF over GST control); in [2], 1.18 fold enrichment (6-mer frequency, TF over GST control); in [3] it was 1.15 fold enrichment (6-mer frequency, TF over GST control); in [4], 1.26 fold enrichment (6-mer frequency, TF over GST control); in test [5] it was 1.21 fold enrichment (6-mer frequency, TF over GST control); in test [6], 1.31 fold enrichment (6-mer frequency, TF over GST control). In addition, the binding signal in test [7] was 1.25 fold enrichment (6-mer frequency, TF over GST control); in test [8] it was 1.29 fold enrichment (6-mer frequency, TF over GST control); in test [9], 1.3 fold enrichment (6-mer frequency, TF over GST control).

With GCGGAA, the binding signal is 1.37 fold enrichment (6-mer frequency, TF over GST control) in test [1]; 1.33 fold enrichment (6-mer frequency, TF over GST control) in [2]; 1.29 fold enrichment (6-mer frequency, TF over GST control) in [3]; 1.46 fold enrichment (6-mer frequency, TF over GST control) in test [4]; 1.28 fold enrichment (6-mer frequency, TF over GST control) in [5]; 1.52 fold enrichment (6-mer frequency, TF over GST control) in test [6]. Further, the binding signal in test [7] was 2.18 fold enrichment (6-mer frequency, TF over GST control); in test [8], 1.49 fold enrichment (6-mer frequency, TF over GST control); in [9], 1.37 fold enrichment (6-mer frequency, TF over GST control).

As for TAAGCC, the binding signal in test [1] is 1.15 fold enrichment (6-mer frequency, TF over GST control); in test [2] it was 1.12 fold enrichment (6-mer frequency, TF over GST control); in test [3], 1.19 fold enrichment (6-mer frequency, TF over GST control); in test [4] it was 1.13 fold enrichment (6-mer frequency, TF over GST control); in test [5], 1.16 fold enrichment (6-mer frequency, TF over GST control); in test [6] it was 1.08 fold enrichment (6-mer frequency, TF over GST control). In addition, the binding signal in test [7] was 1.08 fold enrichment (6-mer frequency, TF over GST control); in test [8] it was 1.19 fold enrichment (6-mer frequency, TF over GST control); in test [9], 1.06 fold enrichment (6-mer frequency, TF over GST control).
